We go through 31 compounds from PubChem BioAssay AID1745847 (National Center for Advancing Translational Sciences (NCATS), 2022).

The whole screen tested about 2,100 compounds, of which about 670 (32%) were called active. Roughly 50% stayed inconclusive and do not appear here. The call rests on the fitted dose curve; in most records, active means well fitted inhibition curve with a large enough effect; inconclusive means small, poorly fitted or top-dose-only effect; inactive means no such curve, though single readings can be large or run the other way. This is one part of the list.
On the % scale 0 is the no-effect control and ±100 the full control effect; potency means the concentration at half of the fitted maximal effect.

This assay can be described thus: CMV-Luciferase Counterscreen for Inhibitors of ATXN expression. Further: nearly all actives have a fitted effect of over 55% in size. The note with it: HEK-293 CMV-luciferase reporter, luminescence, 24 h; series mostly up to 57.5 µM; activity change, negative = inhibition: at the top concentration. The source says: PI: Daniel Scoles Ph.D. University of Utah School of Medicine, Salt Lake City, Utah MLPCN Grant: NS073009 Spinocerebellar ataxia type 2 (SCA2) is a multisystem neurodegenerative disease caused by a dominantly acting mutation leading to expansion of a polyQ domain in the ataxin-2 protein (ATXN2). SCA2 patients develop progressive ataxia and later lose function in other neuronal systems. Prominent parkinsonian signs develop in some patients. Like many neurodegenerative disorders, no symptomatic or disease-modifying treatments are known. The primary objective of the proposed research is to identify compounds inhibiting ATXN2 expression and to test them for efficacy in SCA2 mouse models. We have developed a cell-based assay paired with an in vivo mouse model using identical luciferase expression constructs. This approach takes advantage of an ATXN2-luciferase transgene, with the luciferase gene flanked by the upstream and downstream portions of the ATXN2 gene. Here we describe a 5-7 dose quantitative high thoroughput screen (qHTS) for compounds lowering ATXN2 expression. We screened the NIH Molecular Libraries Small Molecule Repository (MLSMR) and NCGC's mechanistically annotated (MIPE) and drug repurposing (NPC) collections of compounds for lowering expression of an ATXN2-luciferase reporter in HEK-293 cells. The assay is a multiplexed cell viability assay to ensure target reduction in the absence of cytotoxicity. Secondary qHTS assays included a CMV-luciferase reporter expressed in HEK-293 cells as well as a biochemical assay using recombinant luciferase to detect inhibitors of the reporter enzyme. Compounds that inhibit ATXN2 expression but is not cytotoxic were selected for confirmatory and secondary screens.
PROTOCOL TABLE (as described by Inglese J, Shamu CE and Guy RK. 2007) SEQUENCE No. (e.g., 1, 2, 3, etc.); PARAMETER (e.g., Cells, Incubation, Reagent, etc.); VALUE; DESCRIPTION. 1; Cells; 4 uL; white, solid bottom, 1536-well Greiner assay plate. 2; Incubation; 2 hr; 37 degree C in 5% humidified CO2. 3; Compounds; 23 nL; Kalypsis pintool (Wako USA) equipped with a 1536-well pin head. 4; Incubation; 24 hr; 37 degree C in 5% humidfified CO2. 5; Reagent; 1 uL; Gly-Phe-7-Amino-4-trifluoromethylcoumarin. 6; Incubation; 30 min; 37 degree C in 5% humidfified CO2. 7; Detection; Fluorescence; Viewlux plate reader (PerkinElmer). 8; Reagent; 3 uL; SteadyGlo luciferase solution (Promega). 9; Incubation; 5 min; room temperature. 10; Detection; Luminescence; ViewLux plate reader (PerkinElmer). NOTES (numbers refer to Sequence numbers above) 1. HEK-293 cells expressing CMV-luciferase reporter (designated as SC cells) were suspended in phenol-red free DMEM and dispensed in assay plates using a Multidrop Combi dispenser (Thermo Fisher Scientific). 2. Assay plates were incubated. Evaporation was prevented by covering assay plates with metal lids containing holes to allow gas diffusion. 3. Compounds were added in a dose response manner with the final concentrations of 57, 11.4, 2.28, 0.46, 0.091, 0.018, 0.0037 uM. Vehicle-only plates, with DMSO being pin-transferred to columns 5-48, were inserted uniformly at the beginning and the end of each library to monitor and record any shifts in assay performance. 5. 125 uM Gly-Phe-7-Amino-4-trifluoromethylcoumarin (MP Biomedicals) working concentration was used at a final concentration of 25 uM. 7. To assess cell viability; the assay plates were read using the ViewLux high-throughput CCD imager (PerkinElmer), wherein single end-point fluorescence measurement was acquired (excitation 405/10; emission 540/25 nm). 8. Detection reagent SteadyGlo Luciferase (Promega) was added to the assay plate. 10. Luminescence is then measured on the ViewLux imager equipped with a clear emission filter using a 2 sec exposure. […]
On the technique in general: The purpose of a counterscreen is to sort out artefacts and off-target activity.
For the compound `COc1cc2nc(CN3CC=C(c4ccccc4)CC3)[nH]c(=O)c2cc1OC`, the “activity change, negative = inhibition” value was 155% (inactive).
`COc1ccc(CC2NCC(O)C2OC(C)=O)cc1` (stereo unspecified): the Potency was 0.316 µM (active).
As for `CC12CCC3C(CCC4(O)CC(O)CCC34C=NO)C1(O)CCC2C1=COC(=O)C1` (stereo unspecified), the “activity change, negative = inhibition” value is -13.2% (inactive).
Still for that read-out and setting: with `NC(Cc1ccc(F)cc1)c1csc(Nc2ccccn2)n1` (stereo unspecified) the figure was -4.04% (inactive).
`COc1cccc2c1cc([N+](=O)[O-])c1c(C(=O)O)cc3c(c12)OCO3`: the “activity change, negative = inhibition” value is 6.44% (inactive).
`COc1ccc(CC2C(=O)NC(C)C(=O)N(C)C3C(=O)N(C)C(Cc4ccc(O)c(c4)Oc4ccc(cc4)C3O)C(=O)NC(C)C(=O)NC(C)C(=O)N2C)cc1` (stereo unspecified): the Potency is 0.891 µM (active).
`Cc1cccc(C)c1-n1nnnc1C(c1cc2ccccc2o1)N1CCC(n2c(=O)[nH]c3ccccc32)CC1` (stereo unspecified): the Potency was 8.91 µM (active).
On the same count and under the same terms, with `CCOC(=O)[C@]12Cc3ccsc3[C@H]1N(Cc1ccccc1)C(=O)c1ccccc12` the figure was 3.16 µM (active); with `CCCCCCC(=O)N/N=C/c1c(O)n(CCc2ccccc2)c(=O)[nH]c1=O`, 6.31 µM (active).
With `CSCCC(c1nnnn1-c1c(C)cccc1C)N1CCC2(CC1)C(=O)NCN2c1ccccc1` (stereo unspecified), the Potency is 28.2 µM (active).
As to `c1ccc2sc(N3CCNCC3)nc2c1`, the “activity change, negative = inhibition” value is -25.2% (inactive).
The same measure, in the same setting: with `Clc1ccc2[nH]c3c(c2c1)CCNC3` the figure was -18.6% [at 11.4 µM] (inactive).
Regarding `C[C@H]1[C@@H](OS(=O)(=O)O)C[C@@H]2C[C@H]([C@@H](O)c3cc(=O)[nH]c(=O)[nH]3)NC3=NC[C@H]1N32`, the Potency is 14.1 µM (active).
On the same count and under the same terms, with `CCCCCOc1ccc(C)cc1CN(CCCl)CCCl` the figure was 15.8 µM (active).
For the compound `COC1C(O)C(C)OC(OC2CCC3(C)C(CCC4C3C(O)CC3(C)C(C5=CC(=O)OC5)CCC43O)C2)C1O` (stereo unspecified), the “activity change, negative = inhibition” value is -8.96% (inactive).
For the compound `CCCCC(=O)N/N=C/c1c(O)n(CCC2=CCCCC2)c(=O)[nH]c1=O`, the Potency was 10 µM (active).
With `CC(=O)OC1CC2(O)C3CCC4CC(O)CCC4(C)C3CCC2(C)C1C1=CC(=O)OC1` (stereo unspecified), the “activity change, negative = inhibition” value is -13.9% (inactive).
For `C[C@H]1CCC[C@@H](O)CCC/C=C/c2cc(O)cc(O)c2C(=O)O1`, the activity change, negative = inhibition is -23.1% [at 11.4 µM] (inactive).
As for `C[C@]12CC[C@H](O)C[C@H]1CC[C@@H]1C2CC[C@]2(C)[C@@H](C3=CC(=O)OC3)[C@@H](O)C[C@]12O` (stereo partly specified), the activity change, negative = inhibition was -13.9% [at 11.4 µM] (inactive).
In the case of `Cc1ccc(-c2nc(N(C)C3CCN(C)CC3)c3ccccc3n2)cc1`, the Potency is 17.8 µM (active).
Take `CC12CCC(O)CC1CCC1C2CCC2(C)C(C3=CC(=O)OC3)CCC12O` (stereo unspecified): the “activity change, negative = inhibition” value is 9.59% (inactive).
Turning to `CCOC(=O)c1c(N)n(CCN2CCCCC2)c2nc3ccccc3nc12`, the “activity change, negative = inhibition” value is -22.5% (inactive).
Take `C[C@@H]1O[C@@H](O[C@@H]2C=C3CC[C@@H]4C(CC[C@]5(C)[C@@H](c6ccc(=O)oc6)CC[C@]45O)[C@@]3(C)CC2)[C@H](O)[C@H](O)[C@H]1O` (stereo partly specified): the “activity change, negative = inhibition” value was -13.5% (inactive).
As for `C=CCCC[C@@H]1OC(=O)CNC(=O)C([C@@H](C)CC)NC(=O)[C@@H]2CCCN2C(=O)C([C@@H](C)CC)OC(=O)[C@H](Cc2ccccc2)N(C)C(=O)[C@H](C(C)C)NC(=O)C1(C)C` (stereo partly specified), the Potency was 3.98 µM (active).
Still for that read-out and setting: with `COc1ccc(C[C@H]2NC[C@H](O)[C@H]2OC(C)=O)cc1` the figure was 0.0631 µM (active); with `COC(=O)c1nc(-c2ccc3c(n2)C(=O)C(N)=C(OC)C3=O)c(N)c(-c2ccc(OC)c(OC)c2O)c1C`, 14.1 µM (active).
As for `COc1ccc2c(c1)C(c1ccc(N(CCCl)CCCl)cc1)=NCC2`, the Potency was 22.4 µM (active).
Same read-out and setting: with `COc1cccc(C(c2nnnn2-c2ccc3c(c2)OCCO3)N2CCC(n3c(=O)[nH]c4ccccc43)CC2)c1OC` (stereo unspecified) the figure was 3.16 µM (active).
On the same count and under the same terms, with `CCCCCCC(=O)N/N=C/c1c(O)n(CCCC)c(=S)[nH]c1=O` the figure was 12.6 µM (active).
For the compound `N#Cc1cn(C2OC(CO)C(O)C2O)c2ncnc(N)c12` (stereo unspecified), the activity change, negative = inhibition is -77.3% [at 11.4 µM] (inactive).
Take `C[C@]12CCC3C(CCC4=CC(O)CC[C@@]43/C=N/O)C1(O)CCC2C1=CC(=O)OC1` (stereo partly specified): the “activity change, negative = inhibition” value is 7.54% (inactive).
